FECH inh: inhibitors of human ferrochelatase; purified FECH, Ni-mesoporphyrin absorbance 550 nm; calls only at 10 µM (by protocol); P22830; 3.3% of 20,000 active;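 active = enzyme reaction rate more than 3 SD below the solvent-only control wells on the same plate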;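 also: lower slope than DMSO wells means FECH inhibition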
Target sequence (P22830 whole entry, looked up): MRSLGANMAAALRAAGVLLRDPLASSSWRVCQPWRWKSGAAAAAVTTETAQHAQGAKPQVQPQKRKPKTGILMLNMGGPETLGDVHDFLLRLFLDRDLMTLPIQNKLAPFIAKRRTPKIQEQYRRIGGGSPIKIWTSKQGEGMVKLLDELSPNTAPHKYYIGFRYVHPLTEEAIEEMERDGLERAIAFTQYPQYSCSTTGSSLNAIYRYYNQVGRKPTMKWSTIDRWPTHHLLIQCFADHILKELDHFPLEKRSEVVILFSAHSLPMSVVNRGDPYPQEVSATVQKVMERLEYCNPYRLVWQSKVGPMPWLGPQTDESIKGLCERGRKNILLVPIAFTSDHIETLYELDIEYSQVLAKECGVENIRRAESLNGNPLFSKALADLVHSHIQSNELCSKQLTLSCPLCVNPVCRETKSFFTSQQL
Numbers without * were called inactive. Only a selection was taken, and hits are over-represented in it overall.

Results for CCOCCn1nc(C2CCCNC2)n(-c2ccccc2)c1=O (stereo not given) ?
FECH inh: inactive

How did COC(=O)CC1=CC(=O)N(CC(=O)Nc2cc(Cl)c(OC)cc2OC)c2ccccc2N1 do in these assays?
FECH inh: inactive

What do the screens show for `Cc1ccccc1-c1cc(N2CCN(S(=O)(=O)c3ccccc3)CC2)ncn1`?
FECH inh: inactive

How did CCc1cc(Sc2ccccc2NC(=O)CC2CCCCC2)n2nc(C)nc2n1 do in these assays?
FECH inh: inactive

Results for Cc1nc(CN2CCCC3(C2)CN(C)C(=O)O3)sc1C (stereo not given) ?
FECH inh: inactive

What do the screens show for `CCOc1ccc(S(=O)(=O)NCCn2c(C(F)(F)F)nc3cccnc32)cc1`?
FECH inh: active

What do the screens show for `Cc1ccncc1C(=O)N1CCNCC1C(=O)N1CCCC1` (stereo not given)?
FECH inh: inactive

Results for CCN(Cc1ccccc1Cl)C(=O)CCNC(=O)c1ccccc1F ?
FECH inh: inactive

Results for Cc1ccc(NC(=O)CN2CCN(Cc3cc(C)ccc3C)S2(=O)=O)cc1 ?
FECH inh: inactive

Results for c1ccc(-n2nc(C3CC3)nc2-c2ccccc2-c2nn[nH]n2)cc1 ?
FECH inh: inactive

What do the screens show for `CCN1CCN(Cc2cc(=O)n3[nH]c(-c4ccccc4C)nc3n2)CC1`?
FECH inh: inactive

How did CNC(=O)c1ccc(Cn2c(=O)c3cc(OC)c(OC)cc3n(CC(=O)Nc3ccccc3)c2=O)cc1 do in these assays?
FECH inh: inactive

Results for COc1ccccc1CNc1nc2nc(CNc3cccc(C(F)(F)F)c3)cc(=O)n2[nH]1 ?
FECH inh: inactive

How did O=C(NCc1ccccc1)c1nc[nH]c1C(=O)N1CCCCC1 do in these assays?
FECH inh: inactive

What do the screens show for `Cc1ccc(C2=CC(c3ccccc3Cl)n3nc(NC(=O)c4cccc(Cl)c4)nc3N2)cc1` (stereo not given)?
FECH inh: active

Results for CCC(=O)Nc1nc2n(n1)C(c1ccc(Cl)cc1)C=C(c1ccccc1)N2 (stereo not given) ?
FECH inh: inactive

How did Clc1ccc(C2CN(CCCn3ccnc3)CCO2)cc1 (stereo not given) do in these assays?
FECH inh: inactive

Results for Cc1cc(C)c(NC(=O)CN2CCCN(Cc3ccccc3)S2(=O)=O)c(C)c1 ?
FECH inh: inactive

How did Cc1ccc(-c2nnc(-c3nc(NC4CC4)c4ccccc4n3)o2)cc1 do in these assays?
FECH inh: inactive

How did COc1ccc(C(=O)Nc2nc3n(n2)C(c2ccc(Cl)cc2)C=C(c2ccc(C)cc2)N3)cc1 (stereo not given) do in these assays?
FECH inh: inactive

Results for CCCNCc1cc(=O)n2[nH]c(NCc3ccccc3)nc2n1 ?
FECH inh: inactive

What do the screens show for `CN(C(=O)Cn1c(=O)c2cnc(-c3ccccc3)nc2n(C)c1=O)c1ccccc1Cl`?
FECH inh: inactive

What do the screens show for `CC1CCCCN1Cc1cc(=O)n2[nH]c(NCc3ccc(Cl)cc3)nc2n1` (stereo not given)?
FECH inh: inactive

How did CCCc1cc(=O)n2[nH]c(CNc3ccccc3Cl)nc2n1 do in these assays?
FECH inh: inactive

How did CC(=O)Nc1ccc(S(=O)(=O)N2CCN(c3nc(C)cc(N4CCOCC4)n3)CC2)cc1 do in these assays?
FECH inh: inactive

What do the screens show for `COc1ccc(CNC(=O)CN2CCCN(Cc3ccccc3Cl)S2(=O)=O)cc1`?
FECH inh: inactive

What do the screens show for `CCc1ccc2c(c1)-c1ccccc1S(=O)(=O)N2CC(=O)NCCSC1CCCCC1`?
FECH inh: inactive

How did CCC(NC(=O)CCC(=O)NC1CCCCCCC1)c1ccnn1C (stereo not given) do in these assays?
FECH inh: active

How did COc1ccc(F)c(-c2ccnc(CO)c2)c1 do in these assays?
FECH inh: inactive

Results for Cc1ccc(Cl)cc1NCc1cc(=O)n2[nH]c(-c3ccccc3C)nc2n1 ?
FECH inh: active

How did COc1ccc2c(C)c(C(=O)NCc3cc(CC(C)C)on3)oc2c1 do in these assays?
FECH inh: inactive

What do the screens show for `CN1CCC(CNC(=O)c2cc(COc3cccc(C(F)(F)F)c3)[nH]n2)C1` (stereo not given)?
FECH inh: inactive

Results for CNC(=O)c1ccc(Cn2c(=O)c3cc(OC)c(OC)cc3n(CC(=O)NCC3CCCO3)c2=O)cc1 (stereo not given) ?
FECH inh: active

How did CNC(=O)c1[nH]cnc1C(=O)NCCC(C)C do in these assays?
FECH inh: inactive

What do the screens show for `O=c1cc(CNc2ccc(Cl)cc2)nc2nc(NCc3ccccc3)[nH]n12`?
FECH inh: active

What do the screens show for `CCOc1ccc(-c2nc(CNS(=O)(=O)N(C)C)c(C)o2)cc1`?
FECH inh: inactive

Results for Cc1cc(=O)n2[nH]c(NCc3ccc(C(=O)Nc4ccc(Br)cc4)cc3)nc2n1 ?
FECH inh: inactive

Results for O=C(CN1CCCN(Cc2ccc(Cl)cc2)S1(=O)=O)Nc1ccc(F)c(Cl)c1 ?
FECH inh: inactive

How did CCOc1ccc(NC(=O)CN2CCCN(Cc3cccc(Cl)c3)S2(=O)=O)cc1 do in these assays?
FECH inh: active

Results for Cc1c(Cl)cccc1NCc1nc2nc(C(C)C)cc(=O)n2[nH]1 ?
FECH inh: active

How did COc1ccccc1CNC(=O)c1nc[nH]c1C(=O)NCc1cccnc1 do in these assays?
FECH inh: active

Results for CCCNc1nc(Nc2ccc(OC)cc2)c2cnn(-c3ccccc3)c2n1 ?
FECH inh: active

How did Cc1cc(=O)[nH]c(C)c1NC(=O)c1cccc(CN2CC[C@H](O)C2)c1 do in these assays?
FECH inh: inactive

How did CCc1c(C)nc2ncnn2c1Sc1ccc(NC(=O)Nc2cc(OC)cc(OC)c2)cc1 do in these assays?
FECH inh: inactive

What do the screens show for `COc1ccccc1CNC(=O)c1[nH]cnc1C(=O)NCC1CCCCC1`?
FECH inh: active

How did Nc1cnc(-c2cccc3cccnc23)cn1 do in these assays?
FECH inh: inactive

What do the screens show for `O=c1cc(CNc2ccc(Br)cc2)nc2nc(NCc3ccc(F)cc3)[nH]n12`?
FECH inh: inactive

What do the screens show for `O=C(NCCc1csc(-c2cccnc2)n1)C1CNCCO1` (stereo not given)?
FECH inh: inactive

What do the screens show for `Cc1ccc(-n2c(CN3CCN(S(=O)(=O)c4ccc(Cl)s4)CC3)nc3cccnc32)cc1`?
FECH inh: inactive

What do the screens show for `CCOC(=O)c1c(NC(=O)c2ccco2)sc2c1CCN(C(C)C)C2`?
FECH inh: inactive

How did Cc1nc2sccn2c1CN1CCCC(Cn2ccnc2)C1 (stereo not given) do in these assays?
FECH inh: inactive

What do the screens show for `Cc1ccc(S(=O)(=O)NCc2nc3cccnc3n2CC(C)C)cc1C`?
FECH inh: active

Results for Cc1ccc(NC(=O)CN2CCCN(Cc3ccc(Cl)cc3)S2(=O)=O)cc1 ?
FECH inh: inactive

What do the screens show for `Cc1ccc(C2=CC(c3ccc(Cl)cc3)n3nc(NC(=O)c4cccc(C)c4)nc3N2)cc1` (stereo not given)?
FECH inh: inactive

How did Cc1ccc(NCc2cc(=O)n3[nH]c(NCc4ccccc4Cl)nc3n2)cc1 do in these assays?
FECH inh: active

What do the screens show for `Cc1ccc(CNC(=O)c2ccc(CN3C(=O)CCn4nc(-c5ccccc5)cc43)cc2)o1`?
FECH inh: inactive

Results for CCCC(=O)Nc1nc2n(n1)C(c1ccccc1Cl)C=C(c1ccccc1)N2 (stereo not given) ?
FECH inh: inactive

Results for CSc1nc(NCCN2CCOCC2)c(C#N)c(-c2ccccc2)n1 ?
FECH inh: inactive

Results for Cc1cc(N(C)C)nc(N2CCN(S(=O)(=O)c3ccc(Cl)cc3)CC2)n1 ?
FECH inh: inactive

Results for COc1ccc(NC(=O)c2cc(-c3ccc(OC)c(S(N)(=O)=O)c3)n[nH]2)cc1 ?
FECH inh: inactive

Results for CCCNC(=O)Cn1c(=O)n(Cc2ccc(C(=O)NC)cc2)c(=O)c2cc(OC)c(OC)cc21 ?
FECH inh: inactive
